AmpC inh no detg: AmpC beta-lactamase inhibition without detergent; P00811; AmpC nitrocefin hydrolysis, absorbance 480 nm, 0.0001% Triton; Potency, µM (doses to about 57.1 µM), most hits filed as inhibitors; 330,000 compounds, 0.52% hits; further: nearly all actives have a fitted effect of over 20% in size
Target sequence (P00811 whole entry, looked up): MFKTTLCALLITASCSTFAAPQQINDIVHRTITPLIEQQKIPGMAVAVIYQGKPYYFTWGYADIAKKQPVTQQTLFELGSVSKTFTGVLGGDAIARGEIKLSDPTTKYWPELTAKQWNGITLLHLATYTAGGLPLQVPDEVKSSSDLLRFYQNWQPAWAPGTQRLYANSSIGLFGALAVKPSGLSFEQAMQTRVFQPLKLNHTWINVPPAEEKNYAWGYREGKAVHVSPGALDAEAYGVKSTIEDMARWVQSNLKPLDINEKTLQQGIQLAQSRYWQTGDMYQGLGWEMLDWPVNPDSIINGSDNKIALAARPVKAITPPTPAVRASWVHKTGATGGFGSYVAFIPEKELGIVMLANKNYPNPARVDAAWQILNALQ
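AmpC (5.3 nM in the dispensed reagent) in 20 mM phosphate pH 7.0 with 0.01% (detergent screen) or 0.0001% Triton X-100 was preincubated with compounds for 15 min at room temperature. Nitrocefin was then added from an 800 uM solution, and hydrolysis was followed at 480 nm.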
AmpC inh detg: AmpC beta-lactamase inhibition with detergent present; 370,000 compounds, 0.041% hits; Potency, µM (titrated, usually from 114 µM), actives largely listed as inhibitors; AmpC hydrolysis of nitrocefin, absorbance 480 nm, 0.01% Triton; P00811; further: nearly all actives have a fitted effect of over 25% in size
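AmpC (5.3 nM in the dispensed reagent) in 20 mM phosphate pH 7.0 with 0.01% (detergent screen) or 0.0001% Triton X-100 was preincubated with compounds for 15 min at room temperature. Nitrocefin was then added from an 800 uM solution, and hydrolysis was followed at 480 nm.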
Sm TGR inh: S. mansoni TGR enzyme inhibition. Q962Y6. purified TGR, DTNB reduction, TNB absorbance 405 nm. Potency, µM (series often up to 114 µM), most hits filed as inhibitors. 360,000 compounds, 3% hits; further: nearly all actives have a fitted effect of over 60% in size
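TGR 20 nM + NADPH 100 uM (dispensed conc.), cpd preinc 15 min RT; start with NADPH (500 uM addition) then DTNB (15 mM addition). Kinetic TNB absorbance, 405 nm filter. Four-parameter Hill fit across titration.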
Large screens that a line does not name were inactive. This is a sample that favours compounds with a hit; in the whole collection about 3.3% have one here. The call rests on the fitted dose curve; in most records, active means well fitted curve in the direction sought with a large enough effect; inconclusive means small, poorly fitted or top-dose-only effect, or another doubt; inactive means no such curve, though single readings can be large; an effect the other way counts as inactive or inconclusive.

O=C(Nc1ccc(F)cc1)C1C2CCC3C(CCC21)C3(Cl)Cl (configuration not stated)	AmpC inh no detg 14.1µM
O=C(O)c1cccc(Cn2c(Cl)c(/C=N/NC(=O)c3ccccc3Cl)sc2=O)c1	none
CCc1ccc(C2=NN(c3ccc(S(N)(=O)=O)cc3)C(c3ccc(F)cc3)C2)cc1 (configuration not stated)	AmpC inh no detg 0.2µM
O=C(NCCc1nc2ccccc2[nH]1)/C(=C/c1ccc2c(c1)OCO2)NC(=O)c1ccccc1Cl	none
COc1ccc(-c2nnn(CC(=O)N(CCN3CCOCC3)C(C(=O)NC3CCCC3)c3ccco3)n2)cc1 (configuration not stated)	none
Cc1ccc(-n2nc(C(=O)N(C)c3ccccc3Cl)c3c4ccccc4n(C)c3c2=O)cc1	none (no result: AmpC inh no detg)
Nc1cc(-c2ccc(Cl)cc2)nn1S(=O)(=O)c1cccc2nsnc12	AmpC inh no detg 22µM
COc1ccc(CCNC(=O)/C=C/c2ccco2)cc1OC	Sm TGR inh 11µM
CC1(C)CC(=O)C(N=Nc2ccc(S(=O)(=O)N3CCOCC3)cc2)=C(O)C1	Sm TGR inh 40µM
O=C(Nc1nnc(-c2ccco2)s1)c1ccccc1	Sm TGR inh 25µM
Cc1cc(NC(=O)COc2ccc3ccccc3c2)no1	AmpC inh detg inconclusive
CCN1CCN(C(=O)C2CCC(=O)N(Cc3cccc(C(F)(F)F)c3)C2)CC1 (configuration not stated)	none
O=C(NCc1nnc(SCc2ccc(F)cc2)n1-c1ccc(F)cc1)C12CC3CC(CC(C3)C1)C2	none
Cc1ccnc(SC2CC(=O)N(c3ccc([N+](=O)[O-])cc3)C2=O)n1 (configuration not stated)	Sm TGR inh 22.4µM
Clc1ccc(-c2nnc(-c3ccco3)nc2N2CCCCC2)cc1	Sm TGR inh 2.8µM
CCc1ccc2[nH]c(=O)c(C(c3nnnn3CCOC)N3CCN(c4ccccc4)CC3)cc2c1 (configuration not stated)	Sm TGR inh 45µM
CCNC(=O)COC(=O)c1cc(-c2ccco2)nc2ccccc12	Sm TGR inh 16µM
CC1CCc2c(sc(NC(=O)Cn3nnc(-c4ccc(C(F)(F)F)cc4)n3)c2C#N)C1 (configuration not stated)	none (no result: AmpC inh no detg)
COc1cccc(/C=N/NC(=O)CCCc2ccc(OC)c(C)c2)c1	AmpC inh detg inconclusive
CCOC(=O)C1C(=O)C(C(=O)OCC)C(c2cccnc2)NC1c1cccnc1 (configuration not stated)	Sm TGR inh 25.1µM
Cc1ccccc1NC(=O)/C(=C/c1ccco1)c1ccccc1	Sm TGR inh inconclusive
Cc1ccc(S(=O)(=O)NC(CC(C)C)C(=O)N2CC(C)OC(C)C2)cc1 (configuration not stated)	none
O=C(NC1CC(=O)N(c2ccc(Cl)cc2)C1)c1ccc2c(c1)OCO2 (configuration not stated)	none (no result: AmpC inh no detg)
CS(=O)(=O)Nc1cccc(C2=NN(C(=O)c3ccccc3Cl)C(c3ccccc3O)C2)c1 (configuration not stated)	AmpC inh no detg inconclusive
CCn1nnc(NC(=S)NC(=O)c2ccc(-c3cccc(Cl)c3)o2)n1	Sm TGR inh 12.6µM
O=C(COC(=O)c1ccc(Br)o1)Nc1nc2ccccc2s1	none
CCC1(c2ccccc2)NC(=O)N(CC(=O)Nc2ccc(OC)nc2)C1=O (configuration not stated)	none
Cc1ccc(Nc2c3c(nc4nncn24)CCC3)cc1	Sm TGR inh inconclusive (no result: AmpC inh no detg)
Nc1c(C(=O)c2ccc(Cl)cc2)sc2nsc(SCCN3CCOCC3)c12	none
CCC(O)c1nc2ccccc2n1Cc1cccc(Cl)c1 (configuration not stated)	none (no result: AmpC inh no detg)
CCc1ccc(/C=C2\Oc3c(ccc(O)c3CN3CCN(C)CC3)C2=O)cc1	none
Clc1ccc(-c2nnc(-c3ccc(Br)cc3)c(N3CCSCC3)n2)cc1	none
O=C(Cc1ncc(C(F)(F)F)cc1Cl)NCc1cccnc1	none
O=S(=O)(c1ccc(Cl)cc1)c1nc(-c2ccco2)oc1N1CCOCC1	none
CC(C)c1ccc(NC2CCCN(C(=O)c3n[nH]c4c3CCC4)C2)cc1 (configuration not stated)	none
C=CCN1C=CC(=O)CC1	none
Cc1nn(CC(=O)Nc2cccnc2)c(C)c1[N+](=O)[O-]	AmpC inh detg inconclusive
O=C(O)C1=C[C@H](c2ccc(C(F)(F)F)cc2)C[C@H](OCc2ccc(CO)cc2)O1	Sm TGR inh 50µM
O=c1c(NCCc2ccccc2)c(-c2ccccc2)c1=O	none
CC(C)OC(=O)CSc1nc(N)c(C#N)c(-c2ccco2)c1C#N	Sm TGR inh 40µM
Cc1ccc(C(=O)C(NC(=O)c2ccco2)Nc2sc3c(c2C(N)=O)CCCC3)cc1 (configuration not stated)	Sm TGR inh 28.2µM
O=S(=O)(O)c1cc(O)c2c(O)c(N=Nc3cc(Cl)ccc3O)c(S(=O)(=O)O)cc2c1	none
Cc1ccc(S(=O)(=O)N2CCOCC2)cc1C(=O)Nc1ccc(N2CCCCCC2)cc1	none
Cc1nn(-c2ccccc2)c2nc(-c3ccco3)cc(C(=O)O)c12	AmpC inh detg inconclusive, Sm TGR inh inconclusive
O=C(NCCc1nc2ccccc2[nH]1)/C(=C/c1ccc2c(c1)OCO2)NC(=O)c1ccccc1	AmpC inh no detg 10µM
Cc1c(C(=O)N2CCC(C(=O)Nc3ccc(F)cc3)CC2)sc2nc[nH]c(=O)c12	none (no result: AmpC inh no detg)
CC(=O)/C(=C\N(C)C)Sc1ccc(Cl)cc1	Sm TGR inh inconclusive
COc1cccc(CN2CCNC(=O)C2CC(=O)NCCCN2CCCC2=O)c1 (configuration not stated)	AmpC inh detg inconclusive, Sm TGR inh 18µM
CN(C(=O)CC1C(=O)NCCN1Cc1ccc(F)c(F)c1)C1CCOCC1 (configuration not stated)	Sm TGR inh 45µM
COC(=O)C1=C(C)NC(=S)NC1c1sccc1C (configuration not stated)	none
O=C(COC(=O)c1ccccc1NCCO)Nc1cccc(S(=O)(=O)NC2=NCCCCC2)c1	none
CCCS(=O)(=O)c1c(S(=O)(=O)CCC)c2c(C)cccn2c1C(N)=O	none
CC(C)CC(=O)NC(NC(=S)Nc1sc2c(c1C#N)CCCC2)C(Cl)(Cl)Cl (configuration not stated)	none
N#C/C=C/N1CCC(Cc2ccccc2)CC1	none
CCCN1CCC(=O)N([C@H](CSc2ccc(C)cc2)c2ccccc2)CC1	Sm TGR inh 44.7µM
COc1ccc(CNC(=O)COC(=O)/C=C/c2cccc(Br)c2)cc1OC	none

Source: PubChem BioAssay
